According to PubChem BioAssay (NCATS):
Records with an inconclusive call do not appear. Values without a mark were called inactive. The call rests on the fitted dose curve; in most records, active means well fitted cell-killing curve with a large enough effect; inconclusive means small, poorly fitted or top-dose-only effect, or effect the other way; inactive means flat fitted curve, though single readings scatter.

The compounds below were run on CAOV3 (assay: Primary qHTS to identify gynecologic anti-cancer compounds using libraries of approved drugs and bioactive compounds (AID 1345084; further: nearly all actives have a fitted effect of over 55% in size)). Conditions: Gynecologic cancer cell panel viability, ATPlite luminescence, 48 h; series mostly up to 57.5 µM; activity change, negative = cytotoxicity: at the top concentration.
Excerpt: National Center for Advancing Translational Sciences [NCATS] Assay Overview: Chemotherapeutic drug responses vary from cancer to cancer and from patient to patient. These variations could be caused by a number of factors including patient genomic background, tumor mutations, tumor heterogeneity, and aspects of drug treatment. Chemotherapeutic drug resistance is also a common issue and can lead to ineffective treatment and patient death. Here we have profiled the cell killing effects of thousands of compounds to characterize the responses in three gynecological cancers, identify cancer-selective compounds, and understand the diversity of responses to these compounds from pan-cancer suppressors to single cell line selective compounds. In this assay, we screened a 7,914 compound drug library that included approved drug and bioactive compounds in six ovarian, three cervical, and […] placental cancer cell lines using the ATPlite assay for cell viability. […] The cervical cancer cell lines included HeLa, Ca Ski, and C-33 A. The placental cancer cell lines included JEG-3. HEK 293T cells were used as the control cell line to determine the selectivity index. ATPlite is a luminescence based assay reliant on the conversion of a luciferase substrate to light in the presence of ATP. As a cytotoxic compound will suppress growth and decrease the number of cells, the concentration of ATP will decrease, and less light signal will be detected in the well.
Assay Protocol Summary: 1,000 cells in 4 uL of media were dispensed into white, solid bottom 1536-well plates using a Multidrop Combi (Thermo Scientific). The Assay plates were incubated for 16 hours at 37 C with 5% CO2 in assay plates, followed by the addition of 23 nL of DMSO or drug dissolved in DMSO. Each compound was assayed in five concentrations (0.092, 0.46, 2.3, 11.5, and 57.5 uM), using the automated Wako 1536 Pin Tool workstation and incubated at 37 C with 5% CO2 48 hours. 4 uL of ATPlite, the ATP monitoring reagent, was then added to the each well of the assay plates using the Multidrop Combi reagent dispenser followed by incubation for 15 minutes at room temperature. The resulting luminescence was measured using the ViewLux plate reader.
On the % scale 0 is the no-effect control and ±100 the full control effect.

Row | Structure (SMILES) | activity change, negative = cytotoxicity
1 | CN1CCN(c2cc3c(cc2F)c(=O)c(C(=O)O)cn3-c2ccc(F)cc2)CC1 | 0.441%
2 | CCN1CCN(C(=O)N[C@@H](C(=O)N[C@@H]2C(=O)N3C(C(=O)O)=C(CSc4nnnn4C)CS[C@H]23)c2ccc(O)cc2)C(=O)C1=O | 14.6%
3 | COc1ccc(-c2cc(C(F)F)nn2-c2ccc(S(N)(=O)=O)cc2)cc1F | 4.39%
4 | CC(=O)NO | -6.85%
5 | O=C(NC1CCN(CCc2c[nH]c3ccccc23)CC1)c1ccccc1 | 6.44%
6 | CC(C)(C)NC[C@H](O)COc1nsnc1N1CCOCC1 | 6.18%
7 | OC(C#CCN1CCCC1)(c1ccccc1)c1ccccc1 | 0.442%
8 | Oc1c(Cl)cc(Cl)c(Cl)c1Cc1c(O)c(Cl)cc(Cl)c1Cl | -22.3%
9 | COc1ccc(C(Cl)=C(c2ccc(OC)cc2)c2ccc(OC)cc2)cc1 | -12.8%
10 | COc1cc(N)c(Cl)cc1C(=O)NC1CCN(Cc2ccccc2)CC1 | -2.46%
11 | CC(=O)NCCCCCC(=O)O | 3.25%
12 | C[C@@H](O)[C@H]1C(=O)N2C(C(=O)O)=C(S[C@@H]3CN[C@H](CNS(N)(=O)=O)C3)[C@H](C)[C@H]12 | 12.3%
13 | CCCN(CCc1cccs1)[C@H]1CCc2c(O)cccc2C1 | -9.2%
14 | O=C(O)c1ccc(S(=O)(=O)N(Cl)Cl)cc1 | 5.27%
15 | NC(=O)C1(N2CCCCC2)CCN(CCCC(=O)c2ccc(F)cc2)CC1 | 6.13%
16 | COc1ccc(CCN(C)CCCN2CCc3cc(OC)c(OC)cc3CC2=O)cc1OC | 23.8%
17 | Cc1ccc(-c2ncc(Cl)cc2-c2ccc(S(C)(=O)=O)cc2)cn1 | 5.15%
18 | CCN(CC)CCOC(=O)C1(c2ccccc2)CCCC1 | -7.74%
19 | CO[C@H]1C=CO[C@@]2(C)Oc3c(C)c(O)c4c(O)c(c(/C=N/N5CCN(C)CC5)c(O)c4c3C2=O)NC(=O)/C(C)=C\C=C[C@H](C)[C@H](O)[C@@H](C)[C@@H](O)[C@@H](C)[C@H](OC(C)=O)[C@@H]1C | -18.6%
20 | CCN(CC)CCNC(=O)COc1ccc(OC)cc1 | 5.67%

Row | Structure (SMILES) | activity change, negative = cytotoxicity
21 | CN(C)CCC[C@@]1(c2ccc(F)cc2)OCc2cc(C#N)ccc21 | -10.1%
22 | FC1(F)C(F)(F)C(F)(F)C2(F)C(F)(F)C(F)(F)C(F)(F)C(F)(F)C2(F)C1(F)F (stereo not given) | -6.64%
23 | CC(=O)Nc1ccc(S(=O)(=O)Nc2ccc([N+](=O)[O-])cc2)cc1 | 13.6%
24 | CC(=O)Nc1ncc([N+](=O)[O-])s1 | 0%
25 | CCN(CC)CCOC(=O)C(Cc1cccc2ccccc12)CC1CCCO1 (stereo not given) | -16.1%
26 | CCOC(=O)c1ccc(N)cc1 | -0.827%
27 | c1ccc(-c2nc[nH]c2-c2ccccc2)cc1 | -4.97%
28 | O=C(O)C(Cc1cc(I)c(O)c(I)c1)c1ccccc1 (stereo not given) | -28.7%
29 | Cc1cn([C@H]2C[C@H](F)[C@@H](CO)O2)c(=O)[nH]c1=O | -9.2%
30 | CCOC(=O)Nc1ccc2c(c1)N(C(=O)CCN1CCOCC1)c1ccccc1S2 | 14.3%
31 | CC(C)(C)NCC(O)COc1cccc2c1C[C@H](O)[C@H](O)C2 (stereo not given in full) | 22%
32 | C=C[C@H]1CN2CC[C@H]1C[C@@H]2[C@@H](O)c1ccnc2ccc(OC)cc12 | 9.43%
33 | CC(=O)Nc1ccc(CC(=O)O)cc1 | -3.35%
34 | CN1CCN(c2c(F)cc3c(=O)c(C(=O)O)cn4c3c2SCC4)CC1 | 2.1%
35 | Cc1ccccc1OCC(O)CO (stereo not given) | 12.5%
36 | Nc1nc(N)c(-c2ccccc2)s1 | 26%
37 | CCC1Nc2cc(Cl)c(S(N)(=O)=O)cc2S(=O)(=O)N1 (stereo not given) | -8.23%
38 | C[N+]12CCC(CC1)C(OC(=O)C(O)(c1ccccc1)c1ccccc1)C2 (stereo not given) | -1.62%
39 | O=C(CCN1CCN2CCCC2C1)N1c2ccccc2Sc2ccc(Cl)cc21 (stereo not given) | 1.75% [at 25.3 µM]
40 | Cc1nc(-c2ccc(Cl)cc2)oc1COC(C)(C)C(=O)O | 5.42%
